High-throughput results as filed in PubChem.
PLAP activator: activates human placental alkaline phosphatase; activation fold at 20 µM; 96,000 tested, 1.2% active; purified PLAP enzyme, luminescent substrate read-out; active compounds read high; in the data active = activation fold above about 2
CYP2C19 act: activators of human cytochrome P450 2C19. P33261. recombinant CYP2C19, luciferin-H EGE luminescence; active compounds read high; 0 = fully inhibited enzyme, 1 = untreated enzyme. activation factor at 5 µM. 96,000 tested, under 10 active;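 active = activation factor of at least 2 at 5 µM in the primary screen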;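 also: 0 = wells with 2.5 mM tranylcypromine and 1 = vehicle-only wells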
CYP2C19 inh: inhibitors of human CYP2C19 | 96,000 tested, 21% active | inhibition, % at 5 µM | P33261 | CYP2C19 Supersomes, luciferin-H EGE luminescence, 30 min | AID 778;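 active = CYP2C19 inhibition above a set limit at 5 µM in the primary screen, cut at about 50% in these data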;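 also: plate controls were negative control wells for no effect and 2.5 mM tranylcypromine positive control for full effect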
CYP2C9 activ: increases human cytochrome P450 2C9 activity; P11712; recombinant CYP2C9, luciferin-H conversion, luminescence; active compounds read high; factor 1 = untreated enzyme, 0 = blocked; activation factor at 5 µM; 96,000 tested, 1.4% active; AID 1024;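 active = activation factor of 2 or more for CYP2C9 at a 5 µM dose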;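 also: 0 = sulfaphenazole-blocked wells and 1 = vehicle-only wells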
Target sequence (P11712 whole entry, looked up): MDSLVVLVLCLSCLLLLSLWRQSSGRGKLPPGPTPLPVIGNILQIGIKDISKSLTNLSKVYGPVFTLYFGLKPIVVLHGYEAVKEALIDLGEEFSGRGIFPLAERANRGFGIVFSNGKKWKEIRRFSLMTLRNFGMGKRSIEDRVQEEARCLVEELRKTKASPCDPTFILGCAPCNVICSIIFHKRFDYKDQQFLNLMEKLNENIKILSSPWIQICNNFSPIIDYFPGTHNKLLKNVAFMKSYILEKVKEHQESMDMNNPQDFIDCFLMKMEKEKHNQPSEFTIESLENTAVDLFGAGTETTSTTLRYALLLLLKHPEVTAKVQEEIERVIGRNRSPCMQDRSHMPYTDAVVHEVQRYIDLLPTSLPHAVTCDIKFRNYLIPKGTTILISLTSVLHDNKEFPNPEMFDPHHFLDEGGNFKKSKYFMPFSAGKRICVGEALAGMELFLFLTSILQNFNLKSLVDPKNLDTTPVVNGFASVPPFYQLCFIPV
CYP2C9 inh: human CYP2C9 inhibition. P11712. CYP2C9 Supersomes, luciferin-H conversion, luminescence. inhibition, % at 5 µM. 96,000 tested, 20% active;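 active = blocking of liver enzyme CYP2C9 beyond about 50% at 5 µM, limit read from the data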
Active calls of the source: *. In the library only some 31% were active in any assay of this set; here they are far more common.

SMILES	PLAP activator	CYP2C19 act	CYP2C19 inh	CYP2C9 activ	CYP2C9 inh
CCOC(=O)c1ccc(-c2c(C(=O)OCC)oc3cc(O)c(CC)cc3c2=O)o1	1.3	0.3	68*	0	97*
CN(C)S(=O)(=O)c1ccc(NC(=O)COC(=O)c2ccccn2)cc1	1.2	1	-3	1.1	-8
O=S(=O)(c1ccccc1)C1(S(=O)(=O)c2ccccc2)CCCC1	0.8	0	98*	0.4	58*
O=C(NCc1cccs1)c1cnc2sccn2c1=O	1	1	1	1	2
Cc1cc(C)c2[nH]c(=O)c(CN(CC3CCCO3)C(=O)C3CCCO3)cc2c1 (stereo not drawn)	1.2	1	-2	1.1	-8
C[C@H](NS(=O)(=O)c1ccccc1F)C(=O)OCC(=O)N1CCc2ccccc21	0.9	1	4	1.8	-76
CCc1nc2ccccc2c(C(=O)OCCN2C(=O)c3ccccc3C2=O)c1C	1.1	0.2	76*	0.4	57*
Cn1c(-c2ccc(C=O)s2)nc2ccccc21	0.8	0.8	16	0.9	11
CNC(=O)CSc1nc(N)c2c3c(sc2n1)CCC3	0.8	1	3	0.9	12
CC(=O)c1c(N2CCC(C(N)=O)CC2)nc(=S)n(-c2ccccc2)c1C	1.2	1	0	1	-3
CCOC(=O)C1CCCCN1Cc1cc(Cl)ccc1O (stereo not drawn)	1.1	0	99*	0.1	94*
Cc1ccccc1-n1nnnc1SCc1csc(-c2ccccc2)n1	0.8	0	97*	0.1	93*
CCCn1nnnc1SCC(=O)NCc1ccc2c(c1)OCO2	0.9	0.3	66*	0.5	53*
O=C1CSC(c2ccncc2)N1Cc1ccco1 (stereo not drawn)	1	0.8	18	0.8	22
O=C(c1ccccc1)N1CCN(C2c3cccc4cccc(c34)C2NS(=O)(=O)c2ccccc2)CC1 (stereo not drawn)	1.2	0.5	52*	0.3	75*
Cc1ccc(/C=N/n2c(COc3ccccc3)n[nH]c2=S)s1	1	0.9	15	0.2	77*
Cc1ccc2[nH]c(=O)c(CN(Cc3cccs3)Cc3nnnn3Cc3ccccc3)cc2c1	1.5	0.1	93*	0.4	60*
COCCNC(=O)c1cc(-c2cccnc2)nc2ccc(Br)cc12	1.1	1	4	0.8	21
O=C(Nc1cccc(C(F)(F)F)c1)c1cnc2n(c1=O)CCS2	0.8	1	-1	1.5	-53
Fc1ccc(-c2nnc3ccc(N4CCCC4)nn23)cc1	1.3	1	-1	0.7	28
Cc1cc(C(F)(F)F)nn1CC(=O)NNC(=S)Nc1cccc(Cl)c1	1.5	0.8	21	0.5	49
COc1ccc(S(=O)(=O)N2Cc3ccccc3CC2C(=O)Nc2ccc(O)cc2)cc1OC (stereo not drawn)	1.5	0.2	80*	0.1	91*
CS(=O)(=O)Nc1ccc(S(=O)(=O)NCCc2ccccc2)cc1	1.2	0.9	14	0.9	12
O=C(CN1CCC(n2nnc3cc(F)ccc32)CC1)N1CCCc2ccccc21	1.5	0.3	66*	0.9	10
NC(=O)C1CCN(c2nc(-c3ccccc3)nc3ccccc23)CC1	0.9	0.8	21	0.5	54*
SMILES	PLAP activator	CYP2C19 act	CYP2C19 inh	CYP2C9 activ	CYP2C9 inh
COc1nc(NC(C)=O)nc(C)c1Br	1	1	0	1	1
CN1C=CC2=C(C#N)C(N)C(C#N)(C#N)C(c3ccccc3)C2C1 (stereo not drawn)	0.9	1	1	0.8	19
Cc1ccnc(N/C=C(/NC(=O)c2ccccc2)C(=O)N/N=C\c2ccc(F)cc2)n1	1.2	1.1	-13	0.8	20
CCS(=O)(=O)N1Cc2ccccc2CC1C(=O)Nc1ccc(C)cc1 (stereo not drawn)	1.5	0.1	86*	0.4	61*
CSc1sc(C(=O)O)c(C)c1C(C)=O	1.2	1.1	-7	1.1	-7
O=S(=O)(N/N=C/c1ccc(Cl)cc1)c1ccc(Cc2ncc(C(F)(F)F)cc2Cl)s1	1.6	1	-4	0.1	92*
Cc1nc2ccccc2c(=O)n1NC(=O)C1CCCCC1	0.8	0.9	6	0.9	12
Cc1onc(-c2ccccc2Cl)c1C(=O)Nc1ccc(-n2nncc2-c2ccco2)cc1	1	0	99*	0.1	93*
Cc1ccc2[nH]c(=O)c(CN(CCO)C(=O)NCc3ccccc3)cc2c1	1.5	0.9	15	0.7	34
O=C(C1CCCN(S(=O)(=O)c2cnc[nH]2)C1)N1CC(=O)N(CCc2ccccc2)C(=O)C1 (stereo not drawn)	1	0.9	12	0.7	28
CC(=O)Nc1ccc(S(=O)(=O)N2CCN(CC(O)COc3ccc4ccccc4c3)CC2)cc1 (stereo not drawn)	1.7	0.1	87*	0.1	87*
O=C(CS(=O)(=O)c1c[nH]c2ccccc12)Nc1ccc2c(c1)OCCO2	1	0.3	68*	0.7	30
O=C(COC(=O)CC12CC3CC(CC(C3)C1)C2)Nc1ncc(Cl)cc1Cl	1.5	0.1	89*	0.3	66*
O=C(/C=C(\c1ccc(Cl)cc1)n1cncn1)c1ccc(Cl)cc1	0.9	0.1	90*	0.9	8
O=C(Nc1nc(=O)c2ccccc2s1)c1ccccc1	0.8	1.1	-8	1	-2
CC12CC3CC(C)(C1)CC(CN)(C3)C2	0.8	1	-4	0.9	14
CCN(CC(=O)Nc1cccc(OC)c1)C(=O)C1CCN(C(=O)Nc2ccccc2)CC1	1.2	0.9	8	1	3
CCOc1cc(CNc2ccc(N(C)C)cc2)cc(Br)c1OCC(=O)NC(C)(C)C	1.3	0	96*	0	96*
N#CC1=C(N)N(c2ccccc2)C(=O)C1	1.1	1.1	-12	1.6	-62
CCCNC(=O)CC1C(=O)N(Cc2ccccc2)C(C)c2nc3ccccc3n21 (stereo not drawn)	0.9	0.3	67*	0.9	10
CCOC(=O)C1=C(O)/C(=C\c2ccc(CNC(=O)C(=O)Nc3ccc(C)c(C)c3)o2)N=C1C	1.3	0.4	55*	0.2	83*
CCC(C)(C)n1nnnc1C(c1ccc(OC)c(OC)c1)N1CCN(c2cccc(OC)c2)CC1 (stereo not drawn)	1.7	0.4	56*	0.1	86*
CC(CN(C)Cc1ccccc1)OC(=O)C1COc2ccccc2O1 (stereo not drawn)	1.3	0.9	6	1.1	-10
CCOc1ccc(-c2cnc(SCC(N)=O)nc2N)cc1	0.9	1.1	-6	1	-3
Cc1cc(C)cc(NC(=O)c2snc3c(=O)[nH]cnc23)c1	1	0.9	11	1	2
CCCN(CCC)C(=O)CSc1nc2ccccc2c(=O)n1C1CCCC1	1.4	0.7	31	0.4	65*
O=C(CCn1nnc(-c2cccs2)n1)NC1CCCCC1	1	0.2	76*	1.3	-32
